PubChem BioAssay AID1259343 (VanderVen Lab, College of Veterinary Medicine, Cornell …, 2017)
The whole screen tested about 6,200 compounds, of which about 2,900 (47%) were called active. So high a share suggests a set chosen from earlier hits. The list shows a part of the results. A number with no mark means an inactive call. Cut-off read from the data, not from the text of the source: active = inhibition above about 50%; inactive = the rest.

Test: Mycobacterium tuberculosis growth inhibition, primary screen (AID 1259343)
Details: inhibition: at 10 µM, hits give high values; outcome: 10 uM

Row | SMILES | inhibition
1 | CCc1c(C)nc(-c2ccc(C(F)(F)F)cc2)nc1N1CCNCC1 | 61.7% (active)
2 | CN(Cc1cccc(NC(=O)C(C)(C)C)c1)C(=O)C(F)(F)F | 4.53%
3 | Cc1ccc(F)cc1NS(=O)(=O)c1cc(Cl)sc1Cl | 94.1% (active)
4 | CN(Cc1cnn(-c2ccc(F)cc2)c1)c1nncc(-c2ccccc2)n1 | inactive
5 | COc1cccc(OCCCOc2cccc(Cl)c2Cl)c1 | 61.9% (active)
6 | CC(C)CCNC(=O)c1c(O)nc2sccn2c1=O | 89.6% (active)
7 | CCOc1cccc(OCCCOc2ccc([N+](=O)[O-])cc2)c1 | 86% (active)
8 | CCOC(=O)c1nn(-c2ccc(C)cc2)c(=O)cc1NC(=O)C1CCCC1 | -7.9%
9 | O=C(CC1CCCCC1)NCc1ccn(-c2ccccc2F)n1 | 25.1%
10 | O=C(Nc1ccc(N2CCN(C(=O)c3ccc(-c4cccc(Cl)c4)s3)CC2)nc1)c1ccco1 | 38.5%
11 | O=C(Cc1cccs1)N1CCC(c2nc(-c3ccc(C(F)(F)F)cc3)no2)CC1 | 67.2% (active)
12 | Cc1cccc(C)c1OCC(O)Cn1cnc2ccc(Br)cc2c1=O (stereo not drawn) | 33.4%
13 | CCCOc1ccc(C=C2SC(=S)NC2=O)cc1 | 86.5% (active)
14 | CC(C)(C)C(=O)C=c1[nH]c(=O)c(=Cc2c(F)c(F)c(F)c(F)c2F)s1 | 101% (active)
15 | O=C(Nc1ccc(-c2ccco2)cc1)C1CCCN(Cc2coc3ccccc3c2=O)C1 (stereo not drawn) | 31.3%
16 | CCOc1ccc(C(=O)Nc2cc(C)nn2-c2nc(C)c(C)c(=O)[nH]2)cc1OCC | 98.7% (active)
17 | CC(NCc1cc(=O)n2cc(Br)ccc2n1)c1cc(F)c(Cl)cc1Cl (stereo not drawn) | 27.6%
18 | CCCc1ccc(C(O)c2ncc(-c3cccc(C)c3)[nH]2)cc1 (stereo not drawn) | 19.5%
19 | C=CCN=c1scc(-c2ccc(Cl)cc2)n1N=Cc1cccnc1 | 9.02%
20 | CCn1c2ccccc2c2cc(Nc3ccnc(NCCCN4CCOCC4)n3)ccc21 | 53.6% (active)
21 | CCOC(=O)CN1C(=O)CSC1=CC#N | 26.1%
22 | CC(=O)NCCC(=O)Nc1ccc(Oc2ccc(C#N)cc2)c(Cl)c1 | -2.79%
23 | C=CCn1c(SCc2c(C)noc2C)nc2sc(C)c(C)c2c1=O | 30.8%
24 | OC(C#Cc1ccccc1)c1ncc(-c2ccccc2)[nH]1 (stereo not drawn) | 20.7%
25 | COc1cc(C(=O)N2CCOC(COc3cccc(C(F)(F)F)c3)C2)ccc1F (stereo not drawn) | 62.2% (active)
26 | CC(C)C(=O)Nc1ccc(OCC(F)(F)F)c(C#N)c1 | -16.8%
27 | CC(C)c1cccc(-c2nc3c(NCCc4ccncc4)nccc3[nH]2)c1 | 51.9% (active)

Row | SMILES | inhibition
28 | Cc1c2c(nc3cc4c(cc13)OCO4)CCc1ccccc1-2 | 76.4% (active)
29 | CC(C)(C)c1cc(C(c2ccncc2)N2CCOCC2)cc(C(C)(C)C)c1O (stereo not drawn) | 94.5% (active)
30 | CCCC1=NN(C(C)=O)C(C(=O)NCCCN2CCCCC2C)O1 (stereo not drawn) | -9.23%
31 | COc1ccc(OCCN(C)S(=O)(=O)c2ccc3c(c2)CCC3)cc1 | 48%
32 | O=C(COc1ccc(F)cc1)N1CCOC(COCc2c(Cl)cccc2Cl)C1 (stereo not drawn) | 34%
33 | CCc1nnsc1C(=O)Nc1cc(F)c(N2CCCC2)c(F)c1 | 37.1%
34 | CC(NC(=O)C1=NNC(=O)CC1)C1CC2CCC1C2 (stereo not drawn) | 27.1%
35 | Cn1c(=NN=C2CCCc3ccccc32)sc2ccccc21 | 85.9% (active)
36 | O=C(Nc1ccc(F)cc1F)N1CCC(Cc2ccc(-n3cccc3)cc2)CC1 | 51% (active)
37 | O=C(CNC(=O)c1cccc(F)c1)N=Nc1c(O)n(CCc2ccccc2)c2ccccc12 | -16.1%
38 | COc1ccc(NC(=O)C(C)CS(=O)(=O)c2ccc(Br)cc2)cc1F (stereo not drawn) | 61.1% (active)
39 | COC(=O)CCCCCNC(=O)c1cc([N+](=O)[O-])cc([N+](=O)[O-])c1 | 93.7% (active)
40 | CCC(Nc1ccccc1)c1nc(C2CCC2)no1 (stereo not drawn) | 44.9%
41 | O=c1c2ccccc2nc(SCc2ccc([N+](=O)[O-])cc2)n1CC1CCCO1 (stereo not drawn) | 26.6%
42 | CCOc1ccc(NC(=O)c2cn(-c3cc(N4CCOCC4)ncn3)cn2)cc1 | 74.7% (active)
43 | CN(C)c1ccc(Nc2nc(-c3cccs3)cs2)cc1 | 18.8%
44 | FC(F)(F)c1cccc(OCCCCn2cnc3ccccc32)c1 | 76.6% (active)
45 | Fc1cc(F)cc(-c2cncc(COc3ccc(F)cc3F)c2)c1 | 59.7% (active)
46 | N#Cc1cccc(CN2CCN3C(C(=O)NCCCc4ccccc4)=COC3=NC2=O)c1 | 89.4% (active)
47 | O=C(CSc1ncnc2sc3c(c12)CCC3)N1CCCC1 | 18.6%
48 | CC1CCc2c(sc3nc(C(C)N4CCOCC4)[nH]c(=O)c23)C1 (stereo not drawn) | 49.6%
49 | Cc1ccc(C2=NN3C(C2)c2cc(Cl)ccc2OC3c2ccncc2)cc1 (stereo not drawn) | -54.8%
50 | Cc1nc(COc2ccc3c(-c4ccccc4F)noc3n2)cs1 | 62.8% (active)
51 | CCCc1nc(C(=O)N2CCOC(c3ccc(Cl)cc3)C2)cs1 (stereo not drawn) | 28.4%
52 | Oc1ccc(NC(=S)Nc2ccc(OC(F)F)cc2)cc1 | 94.3% (active)
53 | CC(=O)CSc1ncnc2sc3c(c12)CCC(C)C3 (stereo not drawn) | 2.69%
